Results taken from PubChem BioAssay (Tox21).
Records with an inconclusive call do not appear. Calls of active or inactive are those of the source. Unless noted, the call rests on the fitted dose curve.

What was measured:
[1] = qHTS assay to identify small molecule antagonists of the vitamin D receptor (VDR) signaling pathway - cell viability counter screen (AID 743225; active means well fitted curve in the direction sought with a large enough effect in the repeat runs; an effect the other way counts as inactive or inconclusive; further: on the % scale 0 is the no-effect control and ±100 the full control effect; nearly all actives have a fitted effect of over 50% in size)
Outline: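 Cells (VDR-UAS-bla HEK 293T) are plated, rested 4 h at 37C, dosed with compound and 3 nM final 1-alpha,25-dihydroxy vitamin D3, and incubated 16 h. Viability is taken from CellTiter-Glo luminescence in the reporter wells.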

[2] = qHTS assay to identify small molecule agonists of the NFkB signaling pathway (AID 1159509; active means well fitted curve in the direction sought with a large enough effect in the signal ratio in the repeat runs, not every such curve was filed as active; the % refers to the signal ratio; further: series mostly up to about 61 µM; on the % scale 0 is the no-effect control and ±100 the full control effect)
Outline: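 NFkB-bla ME-180 cells with a beta-lactamase reporter under an NF-kB response element were plated overnight, treated with compounds in DMSO for 5 hr at 37 C, then loaded with FRET substrate for 1.5 hr at room temperature.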

[3] = qHTS assay to identify small molecule agonists of the NFkB signaling pathway - cell viability counter screen (AID 1159515); further: series mostly up to about 61 µM; on the % scale 0 is the no-effect control and ±100 the full control effect; nearly all actives have a fitted effect of over 55% in size
Outline: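 NFkB-bla ME-180 cells, 2,000/well, were plated overnight at 37 C, 5% CO2, then exposed to compounds in DMSO for 5 hr. After the bla FRET read, CellTiter-Glo was added to the same wells; luminescence was read after 30 min at room temperature.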

[4] = qHTS assay to identify small molecule agonists of the endoplasmic reticulum stress response signaling pathway - cell viability counter screen (AID 1159517); further: nearly all actives have a fitted effect of over 50% in size; further: potency means the concentration at half of the fitted maximal effect
Outline: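 Luminescence readout: CellTiter-Glo, 30 min RT, same wells as the ESRE-bla reporter read. HeLa ESRE-bla, 1,500 cells/well, o/n 37 C; cpd 5 hr 37 C/5% CO2.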

[5] = qHTS assay to identify small molecule antagonists of the retinoid-related orphan receptor gamma (ROR-gamma) signaling pathway - cell viability counter screen (AID 1159520; active means well fitted curve in the direction sought with a large enough effect in the repeat runs; an effect the other way counts as inactive or inconclusive; further: on the % scale 0 is the no-effect control and ±100 the full control effect; nearly all actives have a fitted effect of over 50% in size)
Outline: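 Tet-on ROR gamma CHO cells (1,000/well) were plated 4 hr, given compounds in DMSO for 2 hr at 37 C, then induced with 1 uM final doxycycline for 16 hr. Viability was read as ATP by CellTiter-Glo luminescence after 30 min.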

[6] = biological target: Nuclear receptor ROR-gamma (Homo sapiens) (UniProt P51449); experiment: qHTS assay to identify small molecule antagonists of the retinoid-related orphan receptor gamma (ROR-gamma) signaling pathway (AID 1159521; active means well fitted curve in the direction sought with a large enough effect in the repeat runs; an effect the other way counts as inactive or inconclusive;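 further: CHO cells with doxycycline inducible ROR-gamma driving an RORE luciferase reporter; top concentration of the series differs between compounds; on the % scale 0 is the no-effect control and ±100 the full control effect; nearly all actives have a fitted effect of over 50% in size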)
Outline: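 RORγ antagonism is scored from reduced reporter luminescence in Tet-on CHO cells. Induction used 1 uM final doxycycline hyclate for 16 h at 37 C, following a 2 h compound exposure.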

[7] = qHTS assay to identify small molecule agonists of the AP-1 signaling pathway - cell viability counter screen (AID 1159525); further: nearly all actives have a fitted effect of over 55% in size
Outline: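 ME-180 AP-1-bla, 2500 cells/well, Opti-MEM + 0.5% dialyzed FBS; overnight 37 °C; cpd 15-pt titration, 5 h 37 °C; CellTiter-Glo 30 min RT; luminescence read; normalised to TOAB and DMSO controls.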

[8] = qHTS assay to identify small molecule agonists of the AP-1 signaling pathway (AID 1159526); further: on the % scale 0 is the no-effect control and ±100 the full control effect
[9] = biological target: Retinoic acid receptor RXR-alpha (Homo sapiens) (UniProt P19793); experiment: qHTS assay to identify small molecule agonists of the RXR signaling pathway (AID 1159527); further: on the % scale 0 is the no-effect control and ±100 the full control effect; nearly all actives have a fitted effect of over 35% in size
Retinoic acid receptor RXR-alpha (Homo sapiens), sequence (P19793 whole entry, looked up): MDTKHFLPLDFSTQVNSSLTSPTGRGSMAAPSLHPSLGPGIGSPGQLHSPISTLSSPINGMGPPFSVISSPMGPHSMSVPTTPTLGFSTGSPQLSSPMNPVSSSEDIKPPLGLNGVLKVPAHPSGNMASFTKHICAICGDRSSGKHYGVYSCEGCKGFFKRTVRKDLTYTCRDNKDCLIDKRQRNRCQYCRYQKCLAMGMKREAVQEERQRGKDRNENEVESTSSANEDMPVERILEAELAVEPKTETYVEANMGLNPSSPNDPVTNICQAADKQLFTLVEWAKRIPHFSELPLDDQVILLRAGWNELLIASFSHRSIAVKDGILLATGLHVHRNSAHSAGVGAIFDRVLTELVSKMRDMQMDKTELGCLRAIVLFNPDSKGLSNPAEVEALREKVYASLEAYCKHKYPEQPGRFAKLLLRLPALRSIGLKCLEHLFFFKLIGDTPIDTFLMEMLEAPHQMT
Outline: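 qHTS of the Tox21 10K library in GeneBLAzer RXR-alpha HEK 293T cells carrying a beta-lactamase reporter […]; 16 hr treatment, 9-cis retinoic acid as agonist control, FRET read-out.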

COc1ccc2nc(S(=O)Cc3ncc(C)c(OC)c3C)[nH]c2c1 (centres undefined)
inactive: Potency [1] | outcome [2] | Potency [3] | Potency [4] | Potency [5] | Potency [6] | Potency [7] | outcome [8] | Potency [9]

CCCCCCCCCCCCCCCCCC(=O)OCC(CC)CCCC (centres undefined)
inactive: Potency [1] | outcome [2] | Potency [3] | Potency [4] | Potency [5] | Potency [6] | Potency [7] | outcome [8] | Potency [9]

COC1CCC=CO1 (centres undefined)
active: Potency [4] 55.3 µM
inactive: Potency [1] | outcome [2] | Potency [3] | Potency [5] | Potency [6] | Potency [7] | outcome [8] | Potency [9]

Cc1ccc2nc(N)[nH]c(=O)c2c1Sc1ccncc1
inactive: Potency [1] | outcome [2] | Potency [3] | Potency [4] | Potency [5] | Potency [6] | Potency [7] | outcome [8] | Potency [9]

CC(=O)NCCO
inactive: Potency [1] | outcome [2] | Potency [3] | Potency [4] | Potency [5] | Potency [6] | Potency [7] | outcome [8] | Potency [9]

CC(C)(C)NCC(O)COc1cccc2c1C[C@H](O)[C@H](O)C2 (some centres undefined)
inactive: Potency [1] | outcome [2] | Potency [3] | Potency [4] | Potency [5] | Potency [6] | Potency [7] | outcome [8]

O=C(O)c1cccc(C[C@@H]2COc3ccc(OCc4nc5cc(F)ccc5s4)cc3[C@@H]2O)c1
inactive: Potency [1] | outcome [2] | Potency [3] | Potency [4] | Potency [5] | Potency [6] | Potency [7] | outcome [8]

COc1ccc(N)c([N+](=O)[O-])c1
inactive: Potency [1] | outcome [2] | Potency [3] | Potency [4] | Potency [5] | Potency [6] | Potency [7] | outcome [8] | Potency [9]

CCCCCCCCCCCCCCN(C)C
inactive: Potency [1] | outcome [2] | Potency [3] | Potency [4] | activity, negative = cytotoxicity [5] 0.214% [at 19 µM] | activity change, negative = inhibition [6] -1.54% [at 19 µM] | viability change, negative = cytotoxic [7] 1.48% [at 15.8 µM] | activation [8] -14.8% [at 15.8 µM] | activation [9] 7.58% [at 15.8 µM]

CCCCOCCOC(=O)c1cccnc1
inactive: Potency [1] | outcome [2] | Potency [3] | Potency [4] | Potency [5] | Potency [6] | Potency [7] | outcome [8] | Potency [9]

FC(F)(F)C(F)(F)C(F)(F)C(F)(F)CCI
inactive: outcome [2] | Potency [3] | Potency [4] | Potency [5] | Potency [6] | Potency [7] | outcome [8] | Potency [9]

O=C(O)CNC(=O)c1ccccc1I
inactive: Potency [1] | outcome [2] | Potency [3] | Potency [4] | Potency [5] | Potency [6] | Potency [7] | outcome [8] | Potency [9]

CC(CCc1ccc(O)cc1)NCCc1ccc(O)c(O)c1 (centres undefined)
inactive: Potency [1] | outcome [2] | Potency [3] | Potency [4] | Potency [5] | Potency [6] | Potency [7] | outcome [8] | Potency [9]

CC(=O)OCCC1CCCCC1
inactive: Potency [1] | outcome [2] | Potency [3] | Potency [4] | Potency [5] | Potency [6] | Potency [7] | outcome [8] | Potency [9]

CCOC(=O)c1c(N)sc2c1CCN(Cc1ccccc1)C2
inactive: outcome [2] | Potency [3] | Potency [4] | Potency [5] | Potency [6] | Potency [7] | outcome [8] | Potency [9]

CCCCCCCCCCCCCC(=O)OCC(O)CO (centres undefined)
inactive: outcome [2] | Potency [3] | Potency [4] | Potency [5] | Potency [6] | Potency [7] | outcome [8]

Nc1ccc(N=Nc2ccc(N)cc2)cc1
inactive: Potency [1] | outcome [2] | Potency [3] | Potency [4] | Potency [5] | Potency [6] | Potency [7] | outcome [8] | Potency [9]

COc1cc(S(=O)(=O)Nc2ccccc2)c(OC)cc1N
inactive: outcome [2] | Potency [3] | Potency [4] | Potency [5] | Potency [6] | Potency [7] | outcome [8] | Potency [9]

CC(=O)C(C)=O
inactive: Potency [1] | outcome [2] | Potency [3] | Potency [4] | Potency [5] | Potency [6] | Potency [7] | outcome [8] | Potency [9]

CCOCCC(=O)OCC
inactive: Potency [1] | outcome [2] | Potency [3] | Potency [4] | Potency [5] | Potency [6] | Potency [7] | outcome [8] | Potency [9]

NC(=O)c1ccccc1[N+](=O)[O-]
inactive: Potency [1] | outcome [2] | Potency [3] | Potency [4] | Potency [5] | Potency [6] | Potency [7] | outcome [8] | Potency [9]

COc1ccc(CCN(C)CCCN2CCc3cc(OC)c(OC)cc3CC2=O)cc1OC
inactive: Potency [1] | outcome [2] | Potency [3] | Potency [4] | Potency [5] | Potency [6] | Potency [7] | outcome [8] | Potency [9]

CC(C)(O)CCc1ccccc1
inactive: Potency [1] | outcome [2] | Potency [3] | Potency [4] | Potency [5] | Potency [6] | Potency [7] | outcome [8] | Potency [9]

CC1=CC[C@@]23C[C@@H]1C(C)(C)[C@@H]2CC[C@H]3C
inactive: Potency [1] | outcome [2] | Potency [3] | Potency [4] | Potency [5] | Potency [6] | Potency [7] | outcome [8] | Potency [9]
